SKKanGAS inh: blocks kanamycin growth of S. pyogenes SKKanGAS strain; inhibition, % at 7.5 µM; 300,000 compounds, 1.3% hits; AID 1662; BacTiter-Glo, 6 h;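 active means mean replicate score, as percent of positive control median, at least 50; inconclusive means mean below 50 but one replicate at or above 50; inactive means mean and every replicate below 50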;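 further: strain carries kanamycin resistance gene driven by streptokinase promoter and grows in 40 µg/ml kanamycin; loss of luminescence reflects streptokinase promoter inhibition or plain growth inhibition; 0% = median of DMSO wells and 100% = positive control at its reference dose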
Beta cell apopt: blocks beta cell apoptosis | INS-1E cytokine-induced death, ATP luminescence, 48 h; percent of positive-control rescue, neutral wells zero | protection from apoptosis, % (concentration not given with the values) | 300,000 compounds, 0.8% hits;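 active means Every replicate reaches about 75%, or at least half do and their mean reaches it too, limit read from the data; inconclusive means At least half of replicates reach the limit but their mean does not; inactive means Under half of replicates reach the limit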;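 further: 0% = cytokine-treated negative control wells and 100% = positive control rescue; higher means more ATP so stronger rescue from cytokine killing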
Mdm2-MdmX inh: inhibitors of human Mdm2/MdmX interaction | 330,000 compounds, 3% hits | SaOS-2 split-luciferase Mdm2/MdmX complementation, luminescence | AID 485346 | inhibition, % at 8 µM;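 active means inhibition of at least 50% at 8 µM in the primary screen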
Target sequence (O15151 whole entry, looked up): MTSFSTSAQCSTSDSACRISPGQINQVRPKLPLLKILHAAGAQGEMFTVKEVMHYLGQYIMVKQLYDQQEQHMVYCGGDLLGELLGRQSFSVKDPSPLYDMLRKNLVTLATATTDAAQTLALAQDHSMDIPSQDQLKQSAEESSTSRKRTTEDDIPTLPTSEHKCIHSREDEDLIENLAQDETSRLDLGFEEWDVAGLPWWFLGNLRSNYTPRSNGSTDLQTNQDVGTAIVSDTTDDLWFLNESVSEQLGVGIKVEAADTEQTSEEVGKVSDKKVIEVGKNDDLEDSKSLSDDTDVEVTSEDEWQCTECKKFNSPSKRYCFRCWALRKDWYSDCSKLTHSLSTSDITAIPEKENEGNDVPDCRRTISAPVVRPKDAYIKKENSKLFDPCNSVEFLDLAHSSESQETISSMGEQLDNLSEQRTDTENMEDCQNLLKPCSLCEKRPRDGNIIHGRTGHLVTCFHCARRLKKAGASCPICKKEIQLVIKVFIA
Target sequence (Q00987 whole entry, looked up): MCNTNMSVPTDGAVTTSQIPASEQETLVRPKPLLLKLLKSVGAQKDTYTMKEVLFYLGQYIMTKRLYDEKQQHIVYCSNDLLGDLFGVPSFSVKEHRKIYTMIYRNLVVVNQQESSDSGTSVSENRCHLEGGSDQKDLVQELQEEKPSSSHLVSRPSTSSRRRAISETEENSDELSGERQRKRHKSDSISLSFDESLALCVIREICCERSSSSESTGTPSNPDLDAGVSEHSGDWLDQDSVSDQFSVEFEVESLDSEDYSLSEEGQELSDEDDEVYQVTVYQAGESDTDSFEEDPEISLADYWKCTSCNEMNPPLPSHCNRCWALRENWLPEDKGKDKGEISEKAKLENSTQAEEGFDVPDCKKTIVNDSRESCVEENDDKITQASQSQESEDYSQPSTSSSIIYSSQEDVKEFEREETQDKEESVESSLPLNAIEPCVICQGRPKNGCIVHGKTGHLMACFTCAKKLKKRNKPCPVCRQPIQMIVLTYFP
CSC inhib: blocks cancer stem cells; AID 2717; inhibition, % at 7.5 µM; 300,000 compounds, 1.1% hits; cancer stem cell-like cells viability, luminescence; in the data active means inhibition above about 75%; inconclusive means no clear call, values can overlap the other calls; tested in HMLE shEcad cells
MPTP block: permeability transition pore inhibition. isolated mouse mitochondria, Ca2+ swelling absorbance, 30 min. inhibition, % at 10 µM. 360,000 compounds, 1.4% hits;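 active means inhibition of 50% or more, scaled per plate between neutral and stimulator controls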;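 further: 0% = DMSO wells given calcium and 100% = 1 mM EGTA wells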
GRIN3A LBD mod: NR3A (human) ligand-binding domain modulation; AID 1259313; 340,000 compounds, 2.5% hits; NR3A LBD differential scanning fluorimetry, Tm shift; 0% = protein alone, 100% = glycine-bound protein; Tm shift relative to glycine control, % at 25 µM;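 active means melting temperature shift of at least 10% of the positive control shift, at one fixed dose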
Mdm2 MdmX conf: human Mdm2/MdmX binding inhibition, confirmed | shares compounds with Mdm2-MdmX inh | luminescent assay | inhibition, % at 8 µM | 10,000 compounds, 55% hits | AID 489028; in the data active means inhibition above about 40%
Full FLuc ctr: full-length luciferase inhibition in Mdm2/MdmX counter-screen; AID 504607; shares compounds with Mdm2-MdmX inh; SaOS-2 full-length luciferase counterscreen, luminescence; inhibition, % at 8 µM; 6,200 compounds, 77% hits;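 active means mean inhibition at 8 µM reaching about 37%, which flags the compound as non-specific, limit read from the data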;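 further: p53-null SaOS-2 cells with luciferase driven by a doxycycline-inducible promoter; compound on cells about two nights before reading with doxycycline added after day one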
* marks the source's active call; other numbers are inactive results; ? = inconclusive; · = no result given. Compounds with a hit are over-represented: about 6.9% of the library has one in this group of screens.

SMILES	SKKanGAS inh	Beta cell apopt	Mdm2-MdmX inh	CSC inhib	MPTP block	GRIN3A LBD mod	Mdm2 MdmX conf	Full FLuc ctr
CCOc1cc(/C=C\[N+](=O)[O-])ccc1OCC(=O)Nc1ccccc1C	58*	80*	96*	76*	-4	-2	100*	51*
CC(C)CCSc1cc(NCCO)c([N+](=O)[O-])c2nonc12	1	3	15	20	5	-5	·	·
COc1cc(OC)c(OC)cc1CNC(=O)c1cc(S(=O)(=O)N(C)c2ccccc2OC)ccc1C	·	·	·	·	3	-1	·	·
Oc1ccc2ccccc2c1C=NNc1ccccn1	·	·	·	·	2	-8	·	·
CCN1CCN(c2ccc(S(=O)(=O)N3CCCCC3)cc2NC(=O)c2ccc([N+](=O)[O-])o2)CC1	-7	102*	53*	8	-2	4	28	·
Cc1cccc(CNC(=O)C2CCC(=O)N(C3CCCCCC3)C2)c1 (stereo not given)	-3	-6	13	6	-2	-1	·	·
COCCn1c(C)cc(C(=O)COC(=O)c2cccnc2SC)c1C	·	11	-11	-10	0	0	·	·
Cc1ccc(OCC(=O)Nc2ccc(Cl)cc2)c(-n2nc3ccccc3n2)c1	-4	47	78*	17	3	-5	72*	81*
C=C1C(=O)[C@@]23[C@H](O)C[C@@H]4C(C)(C)CC[C@H](O)[C@@]4(C)[C@@H]2CC[C@@H]1[C@H]3O	5	99*	97*	3	-1	1	100*	48*
Cc1cc(Br)ccc1NC(=O)CN(C)C(=O)CN1C(=O)NC(C)(C2CC2)C1=O (stereo not given)	·	4	-5	·	4	-1	·	·
COC(=O)c1cc(S(=O)(=O)N2CCN(c3ccc(F)cc3)CC2)c[nH]1	-8	3	13	0	-1	2	·	·
COc1ccc2[nH]c3c(c2c1)CCN1C(=O)C(CC(=O)NCCC2=CCCCC2)C[C@H](C(=O)N2CCCCC2)[C@@]31CCc1ccccc1 (stereo not given in full)	·	·	88*	·	1	3	-33	·
COc1ccccc1N=C(C)C1=C(O)CC(c2ccccc2)CC1=O (stereo not given)	-2	28	61*	41	0	0	55*	79*
O=C(N/N=C/c1ccc(Cl)c([N+](=O)[O-])c1)c1cc(-c2ccc3c4c(cccc24)CC3)n[nH]1	17	4	100*	136*	2	-2	91*	61*
CCN(CCNC(=O)C1CCN(Cc2nc(-c3ccc(Cl)cc3)oc2C)CC1)c1ccccc1	3	·	51*	40	-3	-4	54*	48*
CN(C)S(=O)(=O)c1ccc(N2CCCC2)c(C(=O)Nc2nccs2)c1	·	-14	47	4	1	2	·	·
Clc1ccc(N=c2ssnc2Cl)nc1	25	-12	26	27	0	2	·	·
CC(=O)Nc1ccc(S(=O)(=O)NC2=NCN(c3ccc([N+](=O)[O-])cc3)CN2)cc1	1	-3	63*	-5	0	1	15	·
O=C(N=Nc1c(O)[nH]c2ccc([N+](=O)[O-])cc12)c1ccccc1Cl	15	7	-9	-2	8	-5	·	·
O=C(Nc1cccc([N+](=O)[O-])c1)c1cccc(C(=O)Nc2cccc([N+](=O)[O-])c2)c1	5	13	76*	-11	19	-1	45*	71*
Cc1ccc(S(=O)(=O)NCCC(=O)OCC(=O)N(Cc2ccccc2)C(C)(C)C)cc1	-7	-3	9	·	-2	2	·	·
COc1ccc(-c2cnnn2-c2ccc(NC(=O)c3ccc(S(=O)(=O)N4CCCCC4)cc3)cc2)cc1	8	16	25	1	4	0	·	·
CCCCC[C@H](O)/C=C/[C@H]1CCC(=O)[C@@H]1CCCCCCC(=O)N1CCCCC1CO (stereo not given in full)	6	-2	60*	19	-1	4	44*	54*
Cc1nn(-c2ccccc2)c(C)c1/C=N/NC(=O)c1cc(-c2ccccc2)n[nH]1	30	33	59*	73	0	9	63*	79*
COc1ccc(/C=N/c2oc(-c3ccccc3)cc2C#N)cc1	1	-2	-9	-2	2	-16	·	·
SMILES	SKKanGAS inh	Beta cell apopt	Mdm2-MdmX inh	CSC inhib	MPTP block	GRIN3A LBD mod	Mdm2 MdmX conf	Full FLuc ctr
CCCCn1nnc(NC(=S)NC(=O)c2ccc(OCC)c([N+](=O)[O-])c2)n1	7	-6	23	-3	0	0	·	·
CCOC(=O)[C@@H]1[C@H]2COc3ccccc3[C@H]2N2C(=O)N(c3ccc(Cl)cc3)C(=O)[C@]12C	-5	5	-4	-15	1	-2	·	·
CCOC(=O)C1CCN(Cc2ccc(OCc3ccccc3)c(OC)c2)CC1	-2	0	9	-13	0	-1	·	·
CCc1ccc(NC2=CC(=O)C(=O)c3ccccc32)cc1	·	·	70*	·	5	3	65*	85*
O=C(CCN1CCN(c2ccccc2)CC1)N/N=C/c1ccccc1O	5	30	60*	39	-3	1	56*	56*
COc1ccc(CCN2C(=O)CSC2=S)cc1OC	7	-32	85*	25	1	1	84*	40*
CCc1c(C#N)c(SCCC(=O)Nc2ccc(F)cc2)nc2c1C(=O)CC(C)(C)C2	31	-6	56*	36	-13	2	11	·
C[C@H](CO)N1C[C@H](C)[C@@H](CN(C)S(=O)(=O)c2ccc(F)cc2)Oc2ccc(NC(=O)C3CCCCC3)cc2C1=O	·	3	4	·	0	0	·	·
C[C@H](NC(=O)c1nc[nH]c1C(=O)N[C@@H](Cc1ccccc1)C(=O)OC(C)(C)C)c1ccccc1	54*	-9	50*	48	-1	-14	-4	·
COc1ccccc1N1CCN(C(=O)c2ccc3[nH]c(C)c(C)c3c2)CC1	8	6	51*	56	0	2	63*	66*
Cc1csc(SCC(=O)c2cc(C)n(Cc3cccs3)c2C)n1	9	14	66*	-8	7	1	79*	107*
CCn1c(=O)cc(OCC(=O)Nc2ccccc2N2CCN(C)CC2)c2ccccc21	1	-6	50*	·	1	-3	16	·
CC(C)NC(=O)c1cc(-c2ccc(Br)cc2)on1	-2	1	-203	-12	1	-1	·	·
Cc1cccc(N2CCN(S(=O)(=O)c3ccc4c(c3)n(C)c(=O)c(=O)n4C)CC2C)c1 (stereo not given)	3	-4	68*	4	5	-2	-24	·
Cc1cccc(N=Nc2ccc(O)c3ncccc23)c1	92*	88*	73*	99*	9	-7	89*	22
O=C(N/N=C(\c1ccccc1)c1ccccn1)c1cccc([N+](=O)[O-])c1	?	102*	79*	-9	-1	-1	66*	20

Screening data: PubChem, several laboratories
